KCNQ2 pot: potentiators of rat KCNQ2 potassium channel. Potassium voltage-gated channel subfamily KQT member 2 (Rattus norvegicus), O88943. CHO-K1 KCNQ2, FluxOR thallium flux fluorescence; stronger effect = higher value. B-score at 10 µM. 0.54% of 310,000 active;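 active = fluorescence ratio B-score at least 3 SD of library B-scores, with initial fluorescence B-score within 3 of them, cut at about 5.3 in these data; same plate scores as AID 2156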;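 note: B-score of peak minus minimum over baseline fluorescence ratio after K+ and Tl+ stimulus; positive B-score means potentiation of KCNQ2 with more thallium influx and brighter signal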
KCNQ2 block: rat KCNQ2 potassium channel inhibitors, primary screen, cell-based, CHO-K1, FluxOR thallium flux, B-score. Potassium voltage-gated channel subfamily KQT member 2 (Rattus norvegicus), O88943. 20 min; stronger effect = lower value. B-score at 10 µM. 1.1% of 310,000 active. AID 2156, 2009;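 active = fluorescence ratio B-score at most minus 3 library SDs, with starting brightness B-score within 2 library SDs, cut at about -5.5 in these data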
KCNQ2 inh conf: rat KCNQ2 potassium channel inhibitors, confirmation, cell-based, thallium flux. KCNQ2-expressing cells, inhibition; stronger effect = lower value. 57% of 1,000 active. shares compounds with KCNQ2 block. activity change, negative = inhibition, % at 10 µM;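 note: 0% = vehicle wells and values are ratio percent relative to vehicle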
KCNQ1 spec: human KCNQ1 channel inhibition, counter-screen for KCNQ2 inhibitor project, cell-based, FluxOR thallium flux. shares compounds with KCNQ2 block. KCNQ1-expressing cells, FluxOR thallium flux fluorescence; stronger effect = lower value. activity change, negative = inhibition, % at 10 µM. 15% of 1,000 active. AID 493026, 2011;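 active = activity change at least 3 SD of negative controls below their mean in both duplicate wells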;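 note: CHO cells stably transfected with KCNQ1 and depolarized by potassium stimulus; peak minus minimum fluorescence over baseline after thallium addition; 0% = vehicle negative control and -100% = blank without thallium stimulus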
Target sequence (P51787 whole entry, looked up): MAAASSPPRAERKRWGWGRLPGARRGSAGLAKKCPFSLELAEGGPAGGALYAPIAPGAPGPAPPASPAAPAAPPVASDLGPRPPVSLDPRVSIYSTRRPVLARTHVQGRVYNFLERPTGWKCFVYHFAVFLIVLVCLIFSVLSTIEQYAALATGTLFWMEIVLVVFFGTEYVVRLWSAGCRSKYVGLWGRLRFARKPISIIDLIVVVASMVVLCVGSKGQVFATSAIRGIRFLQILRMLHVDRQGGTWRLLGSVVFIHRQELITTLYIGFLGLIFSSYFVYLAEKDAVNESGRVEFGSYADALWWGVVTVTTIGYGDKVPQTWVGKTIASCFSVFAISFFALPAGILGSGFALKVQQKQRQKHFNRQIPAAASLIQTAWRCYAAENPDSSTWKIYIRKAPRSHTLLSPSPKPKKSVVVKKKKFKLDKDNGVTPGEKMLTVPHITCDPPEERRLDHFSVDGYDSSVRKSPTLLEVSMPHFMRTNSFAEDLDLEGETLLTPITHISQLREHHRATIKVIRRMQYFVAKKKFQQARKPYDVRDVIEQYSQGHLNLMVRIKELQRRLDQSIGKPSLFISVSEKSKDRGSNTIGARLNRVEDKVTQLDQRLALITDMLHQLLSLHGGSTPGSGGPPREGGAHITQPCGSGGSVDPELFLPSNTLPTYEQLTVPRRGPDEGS
CHO parental ctr: thallium flux change in parental CHO cells, counter-screen for KCNQ2 inhibitor project; activity change, % at 10 µM; stronger effect = lower value; shares compounds with KCNQ2 block; 14% of 1,000 active;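 note: 0% = vehicle negative controls with stimulus buffer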
KCNQ2 patch conf: rat KCNQ2 channel inhibitors, confirmation, cell-based, automated patch clamp, single concentration. AID 588531, 2011. 49% of 550 active. shares compounds with KCNQ2 block. calls only at 10 µM. KCNQ2-expressing cells, automated patch clamp current
Kir21 conf inh: mouse Kir2.1 channel blockers, retest, confirmation, cell-based, FluxOR thallium flux, duplicate; shares compounds with KCNQ2 pot; Kir2.1-expressing cells, FluxOR thallium flux fluorescence; stronger effect = lower value; Tl flux remaining, % of negative control (stronger effect = lower value), % at 10 µM; 41% of 2,300 active; AID 2032, 2009;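 active = Primary-screen hit whose thallium flux fell at least 3 control SD below untreated wells in both duplicates, with normal baseline fluorescence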;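 note: 0% = blank wells without stimulus and 100% = stimulated no-compound controls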
HEK293 Tl flux: alters thallium flux in parental HEK293 cells, Kir2.1 counter-screen; shares compounds with KCNQ2 pot; FluxOR thallium flux fluorescence; 0% = unstimulated blank wells; FluxOR signal as % of negative control (100 = no effect), % at 10 µM; 19% of 2,300 active; AID 2105;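 active = dye signal at least 3 control SD above or below untreated wells in both duplicates, raw fluorescence within 3, either direction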;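 note: percent is based on the flux ratio of peak minus minimum fluorescence over baseline F0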
The depositor's hits bear a star. Most compounds without a hit are left out; they make up all but 1.6% or so of the library. Unless noted, the rule behind the calls is not given here.

What do the screens show for `CC(=NCc1cccnc1)c1c(O)n(-c2ccc(Cl)cc2)c(=O)[nH]c1=O`?
KCNQ2 pot: 0.55; KCNQ2 block: inactive

What do the screens show for `O=Cc1c(C(=O)O)n(Cc2ccc(F)cc2Cl)c2ccccc12`?
KCNQ2 pot: 1.33; KCNQ2 block: inactive

What do the screens show for `Cc1cc(Cl)ccc1OCCCC(=O)NCc1cccs1`?
KCNQ2 block: inactive

What do the screens show for `CCOc1c(Cl)cc(CNC(C)C(O)c2ccccc2)cc1OC` (stereo not given)?
KCNQ2 block: inactive

How did O=S(=O)(c1ccc(F)cc1)N1CCCCC1c1cccnc1 (stereo not given) do in these assays?
KCNQ2 block: inactive

What do the screens show for `COc1ccc(-[n+]2c(-c3ccccc3)cc(-c3ccc(C)cc3)cc2-c2ccccc2)cc1`?
KCNQ2 pot: -10.1; KCNQ2 block: -10.1*; KCNQ2 inh conf: -26.0%*; KCNQ1 spec: inactive; CHO parental ctr: inactive; KCNQ2 patch conf: active; Kir21 conf inh: 14.0%*; HEK293 Tl flux: inactive

How did CN(C)CCOC(=O)c1cn(Cc2ccccc2)c2ccccc12 do in these assays?
KCNQ2 block: inactive; Kir21 conf inh: 52.5%*; HEK293 Tl flux: inactive

How did Cc1ccc(OCCOc2cccc(C=C3C(=O)NC(=O)NC3=O)c2)cc1 do in these assays?
KCNQ2 pot: 1.15; KCNQ2 block: inactive

Results for CCOC(=O)c1c(NC(NC(=O)CF)C(Cl)(Cl)Cl)sc2c1CCCC2 (stereo not given) ?
KCNQ2 pot: -8.37; KCNQ2 block: -8.37*; KCNQ2 inh conf: -29.0%*; KCNQ1 spec: inactive; CHO parental ctr: inactive; KCNQ2 patch conf: inactive

What do the screens show for `CC(NS(C)(=O)=O)c1nnc2n1-c1ccc(Br)cc1C(c1ccccc1Cl)=NC2` (stereo not given)?
KCNQ2 pot: 0.83; KCNQ2 block: inactive

How did CCCCn1c(O)c(C(C)=NCCc2ccccc2)c(=O)[nH]c1=O do in these assays?
KCNQ2 pot: 0.51; KCNQ2 block: inactive

Results for Clc1cnc(Oc2ccc(Oc3ncc(Cl)cc3Cl)cc2)c(Cl)c1 ?
KCNQ2 pot: -5.59; KCNQ2 block: -5.59*

What do the screens show for `CCCC1(CCC)C(=O)NC(=NCc2ccccc2)NC1=O`?
KCNQ2 pot: -10.3; KCNQ2 block: -10.3*; KCNQ2 inh conf: -36.5%*; KCNQ1 spec: inactive; CHO parental ctr: inactive; KCNQ2 patch conf: active

What do the screens show for `CCOC(=O)c1c(C)n(Cc2ccccc2)c2ccc(OCC(O)CNC(C)(C)C)cc12` (stereo not given)?
KCNQ2 pot: 0.22; KCNQ2 block: inactive

How did O=C1NC(=O)N(c2ccc(Cl)cc2)C(=O)/C1=C/c1coc2ccc(O)cc2c1=O do in these assays?
KCNQ2 block: inactive

Results for CC1CCCCC1NC(=O)CNC(=S)N1CC2CC(C1)c1cccc(=O)n1C2 (stereo not given) ?
KCNQ2 block: inactive

How did COc1cc(C)cc2oc(=O)c(CC(=O)N3C[C@H]4C[C@@H](C3)c3cccc(=O)n3C4)c(C)c12 do in these assays?
KCNQ2 pot: 0.9; KCNQ2 block: inactive

What do the screens show for `O=P1(N(CCCl)CCCl)NCCCO1` (stereo not given)?
KCNQ2 pot: 0.09; KCNQ2 block: inactive

What do the screens show for `CCOc1ccc(CC2(CCc3ccncc3)C(=O)NC(=O)NC2=O)cc1`?
KCNQ2 pot: 0.01; KCNQ2 block: inactive

Results for COc1cccc(-n2c(/C=C/c3ccc(O)c(O)c3)nc3ccccc3c2=O)c1 ?
KCNQ2 pot: -6.91; KCNQ2 block: -6.91*; KCNQ2 inh conf: -28.0%*; KCNQ1 spec: inactive; CHO parental ctr: inactive; KCNQ2 patch conf: inactive

Results for COc1ccc(NC(c2ccccc2)P(=O)(Oc2ccccc2)Oc2ccccc2)cc1 (stereo not given) ?
KCNQ2 pot: -6.98; KCNQ2 block: -6.98*; KCNQ2 inh conf: -31.0%*; KCNQ1 spec: inactive; CHO parental ctr: inactive; KCNQ2 patch conf: active

Results for O=c1c2ccccc2nc(-c2cccs2)n1-c1ccccc1 ?
KCNQ2 block: inactive

How did CCN(CC)c1ccc(/C=C/[N+](=O)[O-])cc1 do in these assays?
KCNQ2 pot: -8.76; KCNQ2 block: -8.76*; KCNQ2 inh conf: -75.0%*; KCNQ1 spec: -79.5%*; CHO parental ctr: -76.5%*; KCNQ2 patch conf: inactive

Results for Clc1ccc(COC(Cn2ccnc2)c2ccc(Cl)cc2Cl)c(Cl)c1 (stereo not given) ?
KCNQ2 pot: -7.31; KCNQ2 block: -7.31*; KCNQ2 inh conf: -38.0%*; KCNQ1 spec: -42.0%*; CHO parental ctr: -34.5%*; KCNQ2 patch conf: inactive

What do the screens show for `O=C(CNC(=O)c1ccccc1Cl)Nc1ccc(Br)cc1C(=O)c1ccccc1`?
KCNQ2 pot: 0.06; KCNQ2 block: inactive

How did CN1CC(C(=O)c2ccccc2)C(c2ccccc2)C1 (stereo not given) do in these assays?
KCNQ2 pot: 1.25; KCNQ2 block: inactive

Results for COc1ccc(C2SCC(=O)Nc3c2c(C)nn3-c2ccccc2)cc1 (stereo not given) ?
KCNQ2 pot: 0.6; KCNQ2 block: inactive

How did O=P(NCc1ccccc1)(Oc1ccccc1)Oc1ccccc1 do in these assays?
KCNQ2 pot: -6.87; KCNQ2 block: -6.87*; KCNQ2 inh conf: inactive; KCNQ1 spec: inactive; CHO parental ctr: inactive

How did Clc1ccc2sc(C3CCNCC3)nc2c1 do in these assays?
KCNQ2 pot: 1.06; KCNQ2 block: inactive

Results for C=C1C2[C@H](OC(C)=O)[C@@H]3CC(=O)[C@]4(C)OC[C@@]3(C)[C@@]4(O)[C@@H](OC(C)=O)[C@H](OC(C)=O)[C@@]2(COC(=O)c2ccccc2)[C@@H](OC(C)=O)C[C@@H]1O (stereo not given in full) ?
KCNQ2 pot: 0.3; KCNQ2 block: inactive

Results for C=C1[C@H]2C[C@H]3[C@H]4N5C[C@]6(C)CCC[C@]47[C@H]([C@H]2O)[C@]3(C[C@]5(O)[C@H]67)[C@@H]1O ?
KCNQ2 pot: 1.17; KCNQ2 block: inactive

How did CC(=NCCC1=CCCCC1)c1c(O)n(-c2ccccc2)c(=O)[nH]c1=O do in these assays?
KCNQ2 pot: 0.13; KCNQ2 block: inactive

Compound activity (PubChem BioAssay)
